Bioassay records (PubChem BioAssay)
GC-B act: GC-B (human) receptor activation | 370,000 compounds, 0.11% hits | AID 1920062 | P20594 | HEK293-GC-B cells, CNP EC30, cGMP TR-FRET; 0% at EC30 CNP, 100% saturating CNP | activation, % at 10 µM;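 active means activation at 10 µM reaching about 35% in either raw or pattern-adjusted values, limit read from the data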
GC-A act: GC-A (human) enzyme activation; P16066; HEK293 GC-A cells, cGMP TR-FRET, EC30 ANP; 0% at EC30 ANP, 100% saturating ANP; activation, % at 10 µM; 370,000 compounds, 0.14% hits; in the data active means activation above about 40%
ADAM10 inh: ADAM10 inhibition, QFRET primary screen | O14672 | 370,000 compounds, 0.62% hits | recombinant ADAM10, EDANS/DABCYL FRET peptide cleavage, 3 h | inhibition, % at 7 µM | AID 720582;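 active means inhibition above a per-campaign cutoff equal to the mean of compounds falling between control-based bounds plus 3 SD, cut at about 20% in these data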;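 further: 0% = DMSO wells while the 100% control is not disclosed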
proKLK7 act: proKLK7 (human) activation, primary screen. P49862. purified proKLK7, EDANS-DABCYL substrate fluorescence; 100% is mature enzyme control, 0% vehicle. activation, % at 7 µM. 370,000 compounds, 0.9% hits. AID 652039;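 active means activation above the mean of all tested compounds plus 3 SD, computed per campaign excluding outliers beyond control limits, cut at about 13% in these data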
ADAM17 inh: inhibitors of human ADAM17; P78536; AID 720648; 370,000 compounds, 0.83% hits; inhibition, % at 6.95 µM; recombinant ADAM17, EDANS/DABCYL FRET peptide cleavage;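 active means inhibition above the mean of compounds lying between control limits plus 3 SD, set per campaign, cut at about 8.5% in these data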;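 further: 0% = DMSO-only wells as the low control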
ADAM10 confirm: confirmation of inhibitors of human ADAM10; shares compounds with ADAM10 inh; ADAM10 QFRET peptide cleavage, EDANS fluorescence; inhibition, % at 6.95 µM; 2,100 compounds, 1% hits; AID 743208;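 active means inhibition above about 20% chosen separately for each screening run, limit read from the data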;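 further: 0% = DMSO wells and 100% = marimastat wells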
ADAM17 counter: ADAM17 inhibition, counter-screen for ADAM10 exosite hits; shares compounds with ADAM10 inh; ADAM17 QFRET peptide cleavage, EDANS fluorescence; inhibition, % at 6.95 µM; 2,100 compounds, 0.5% hits; AID 743214;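 active means mean triplicate inhibition above the solvent-only control wells' mean plus 3 SD, cut at about 12% in these data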;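 further: 0% = DMSO wells and 100% = marimastat wells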
ADAM10 ctr: ADAM10 inhibition, counter-screen for ADAM17 exosite hits. shares compounds with ADAM17 inh. recombinant ADAM10, EDANS/DABCYL FRET peptide cleavage, 3 h. inhibition, % at 6.95 µM. 2,900 compounds, 47% hits. AID 743256;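 active means mean inhibition over the triplicate runs exceeds the activity threshold set in the earlier primary screen, cut at about 20% in these data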;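 further: 0% = DMSO wells and 100% = marimastat wells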
ADAM17 confirm: confirmation of inhibitors of human ADAM17 | recombinant ADAM17, EDANS/DABCYL QFRET peptide cleavage | shares compounds with ADAM17 inh | inhibition, % at 6.95 µM | 2,900 compounds, 65% hits | AID 743257;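 active means mean inhibition across replicates above the hit cutoff set in the primary screen, cut at about 8.5% in these data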;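 further: 0% = DMSO wells and 100% = marimastat wells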
An asterisk follows results filed as active; i = inactive; / = no result shown. Shown are actives, neighbours in structure and some others; about 2.2% of the full set was active somewhere.

SMILES | GC-B act | GC-A act | ADAM10 inh | proKLK7 act | ADAM17 inh | ADAM10 confirm | ADAM17 counter | ADAM10 ctr | ADAM17 confirm
CN(c1ccc(C(=O)NCCSCc2ccc(Cl)cc2)cc1)S(=O)(=O)c1ccccc1 | -11 | -10 | 28* | 1 | 18* | 6 | 2 | 36* | 15*
CCOC(=O)c1cc2c(nc1N)CCCC2 | -3 | 7 | i | 5 | -192 | / | / | / | /
N=c1c(C(=O)NCc2ccc3c(c2)OCO3)cc2c(=O)n3ccccc3nc2n1CC1CCCO1 (stereo not given) | 1 | 9 | -98 | 1 | -29 | / | / | / | /
O=C(N/N=C/c1ccc(Br)o1)/C(=C/c1ccc([N+](=O)[O-])cc1)NC(=O)c1ccccc1 | -3 | -5 | 31* | -1 | 13* | 2 | 1 | 32* | 17*
CN1CCN(c2ccc([N+](=O)[O-])c(-n3nc(-c4ccccc4)c4ccccc4c3=O)c2)CC1 | -2 | 2 | 20* | 0 | 13* | 1 | 0 | 15 | 9.7*
O=C(Nc1cc(Oc2ccccc2)cc([N+](=O)[O-])c1)C12CC3CC(C1)CC(n1cnc(Cl)n1)(C3)C2 | -6 | 5 | 22* | 0 | 9.7* | 8 | 3 | 28* | 11*
CCc1c(-c2cccc(Cl)c2)ncn1CCc1ccccc1OC | -14 | -16 | 4 | 0 | 1 | / | / | / | /
COCCN(CCOC)C(=O)c1sc2nc(-c3ccccc3)cn2c1C | -5 | 1 | -5 | -1 | -2 | / | / | / | /
COC(=O)[C@]12C[C@H](CC(=O)NCc3cccc(C(F)(F)F)c3)C(=O)N(CCc3ccc(OC)c(OC)c3)C1=C[C@H](C(C)C)O[C@@H]2C1CC1 | -1 | -4 | 22* | 0 | 13* | 0 | 0 | 22* | 8.9*
Cc1cc(C)n2nc(C)c(-c3ccccc3)c2n1 | -5 | 0 | -12 | 0 | -4 | / | / | / | /
O=C(CCSc1ccccc1Cl)Nc1cccc([N+](=O)[O-])c1 | -10 | -1 | 29* | 0 | 12* | 2 | 0 | 24* | 12*
C(=N\n1cnnc1)/c1ccc(OCc2cccc3ccccc23)cc1 | -7 | -6 | 23* | 0 | 9.7* | 0 | 0 | 0 | 4
Cc1ccccc1-c1cnc(C(O)c2ccc(C(C)(C)C)cc2)[nH]1 (stereo not given) | -5 | 1 | -2 | 1 | 3 | / | / | / | /
COCCCNC(=O)C[C@@H]1C(=O)N(CCc2ccc(Cl)cc2)C2=CCCCC[C@]21C(=O)OC | 1 | 1 | -9 | 0 | -6 | / | / | / | /
O=C(Nc1cccc(C(F)(F)F)c1)N1CCC(c2nc(-c3ccc(F)cc3)no2)CC1 | -6 | 6 | 21* | 0 | 9.6* | 6 | 2 | 34* | 17*
O=S(=O)(c1ccc(NC(=S)N/N=C/c2ccc(O)c(O)c2)cc1)N1CCOCC1 | -2 | -2 | -4 | 1 | -3 | / | / | / | /
Cc1ccccc1CN(CC(=O)Nc1cccc([N+](=O)[O-])c1)S(=O)(=O)c1ccc(Cl)cc1 | 1 | -1 | 21* | 1 | 9.7* | 8 | 3 | 35* | 19*
Cc1ccc(-n2c(SCc3nc4ccccc4[nH]3)nnc2-c2ccccn2)cc1 | -10 | -1 | -8 | 0 | 2 | / | / | / | /
COC(=O)C1CN(Cc2cn(Cc3ccc(C)cc3)nn2)CCS(=O)(=O)N1Cc1ccc(C)cc1 (stereo not given) | -9 | -4 | 9 | 0 | 6 | / | / | / | /
CCOC(=O)[C@]12CCCCC/C=C\1N(Cc1ccc(OC)cc1)C(=O)[C@H]2CC(=O)NCc1cccc(C(F)(F)F)c1 | 2 | -3 | 21* | 1 | 11* | 10 | 3 | 34* | 14*
Cc1ccccc1-c1cnc(C(O)c2ccc(-c3ccccc3)cc2)[nH]1 (stereo not given) | -1 | -4 | 23* | 1 | 9.1* | 6 | 2 | 14 | 8
COc1ccc(S(=O)(=O)NN(C)C)cc1N(C)S(=O)(=O)c1ccc(Cl)cc1 | 1 | 1 | -1 | 0 | 1 | / | / | / | /
C[C@@H]1CN([C@@H](C)CO)C(=O)Cc2cc(NC(=O)Nc3ccc(C(F)(F)F)cc3)ccc2O[C@@H]1CN(C)S(=O)(=O)c1ccc(Cl)cc1 | 8 | 1 | 35* | 0 | 15* | 9 | 3 | 51* | 27*
CC1(C(=O)NCc2cccc(C(F)(F)F)c2)CCN1Cc1ccc2ccccc2c1 (stereo not given) | -7 | -6 | 12 | 0 | 4 | / | / | / | /
CC(C)CN1C(=O)[C@]2(CC(=O)N(C)C2c2ccccc2)c2cc(-n3cc(C4=CCCCC4)nn3)ccc21 (stereo not given in full) | 13 | -2 | 3 | 0 | 0 | / | / | / | /
SMILES | GC-B act | GC-A act | ADAM10 inh | proKLK7 act | ADAM17 inh | ADAM10 confirm | ADAM17 counter | ADAM10 ctr | ADAM17 confirm
O=C(N/N=C/c1ccco1)/C(=C/c1cccc([N+](=O)[O-])c1)NC(=O)c1ccccc1 | -5 | -2 | -10 | 0 | 0 | / | / | / | /
CCN(C[C@H]1[C@@H](c2ccc(C3=CCCC3)cc2)[C@H](CO)N1Cc1ccccn1)S(=O)(=O)c1ccccc1[N+](=O)[O-] | -3 | -1 | -6 | 0 | 0 | / | / | / | /
CCOC(=O)c1ccc(S(=O)(=O)NCC(c2ccc(N(C)C)cc2)c2c[nH]c3ccccc23)cc1 (stereo not given) | 2 | -7 | 26* | -1 | 12* | 9 | 3 | 36* | 23*
O=C(NCCNC(=O)c1cc(OCC(F)(F)F)ccc1OCC(F)(F)F)Nc1cccc(C(F)(F)F)c1 | 4 | 0 | 37* | 0 | 12* | 1 | 0 | 24* | 14*
C(=N\N(Cc1ccccc1)c1ccccc1)/c1cccnc1 | 2 | 6 | 12 | 0 | 8 | / | / | / | /
CCNC(=O)C(Cc1ccccc1)NC(=O)OCc1ccccc1 (stereo not given) | 4 | 0 | -3 | 0 | -6 | / | / | / | /
O=C(CSc1ccc(Cl)cc1Cl)N1CCC(c2nc3ccccc3s2)CC1 | / | / | 21* | 0 | 12* | 11 | 4 | 18 | 13*
C=C(C)COc1ccc(-c2[nH]ncc2Oc2ccccc2OCC)c(O)c1 | 2 | 2 | -2 | 1 | -5 | / | / | / | /
Cc1ccc(N2CC(C(=O)NCc3nnnn3-c3ccc(C)c(C)c3)CC2=O)cc1 (stereo not given) | -3 | 2 | -9 | 0 | 5 | / | / | / | /
COC(=O)[C@]1(CNC(=O)c2cc(F)ccc2F)CC(=O)N(C)[C@@H]1c1ccccc1 | 3 | 4 | -2 | 0 | 0 | / | / | / | /
